We go through 24 compounds from PubChem BioAssay (NCATS).

Assay [1] concerns CRL-7250. Description: Cytotoxic Profiling of Annotated Libraries Using Quantitative High-Throughput Screening (AID 1296008). Also: potency is read from the fitted curve at half-maximal effect. The settings on record: Five cell lines viability, CellTiter-Glo ATP luminescence, 48-72 h; max response: hits give low values. A digest of the protocol:
(§1)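 Compounds were pin-transferred onto cells and incubated 48 or 72 hr at 37 degree Celsius, 95% humidity. CellTiter-Glo was added, plates sat 10 min at room temperature, then ATP-coupled luminescence was imaged as the viability read-out.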
(ATP-based viability assays read luminescence as a measure of living cells.)

Assay [2] deals with HEK293. Described as above. Particulars: Five cell lines viability, CellTiter-Glo ATP luminescence, 48-72 h; max response: hits give low values. A digest of the protocol: as §1
Assay [3] deals with HaCat. The assay is described as above. The settings on record: Five cell lines viability, CellTiter-Glo ATP luminescence, 48-72 h; max response: hits give low values. In outline: as §1
The test system of assay [4] is KB-3-1. The assay is described as above. Particulars: Five cell lines viability, CellTiter-Glo ATP luminescence, 48-72 h; max response: hits give low values. A digest of the protocol: as §1
Assay [5] has as its system NIH3T3. The description is as above. The settings on record: Five cell lines viability, CellTiter-Glo ATP luminescence, 48-72 h; max response: hits give low values. A digest of the protocol:
as §1

In assay [6] the test system is HACAT. Description: qHTS assay to identify novel small-molecules to repurpose for Merkel cell carcinoma treatment (AID 1296009). The settings on record: MCC and control cell lines, CellTiter-Glo viability, 72 h; series mostly up to 44.8 µM. In outline:
(§2)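 Cells exposed to NPC (8-point) and MIPE (11-point) compound dilutions for 72 hr at 37 degree celsius; viability read by CellTiter-Glo luminescence, normalized to no-cell and DMSO in-plate controls.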
(In qHTS, concentration-response curves come from the screen itself.)

Assay [7] concerns HEK293T. Described as above. Particulars: MCC and control cell lines, CellTiter-Glo viability, 72 h; at 44.8 µM (top of the series) unless noted. In outline: as §2
Assay [8] relates to MCC-13. Described as above. Particulars: MCC and control cell lines, CellTiter-Glo viability, 72 h; series mostly up to 46 µM. A digest of the protocol: as §2
For assay [9], the system named is MCC-26. Described as above. The settings on record: MCC and control cell lines, CellTiter-Glo viability, 72 h; series mostly up to 46 µM. In outline: as §2

“And” between values parts separate entries of the source, which are not always exact repeats. Equal values may be shown once. Records with an inconclusive call do not appear. More than one record can exist for a structure, and the calls need not agree. A number with no mark means an inactive call. The source made the active and inactive calls. Calls follow the shape of the dose curve; as a rule, active = well fitted inhibition curve with a large enough effect; inconclusive = small, poorly fitted or top-dose-only effect; inactive = flat fitted curve, though single readings scatter.
% is scaled to controls: 0 for no effect and ±100 for the full control effect.
Also: nearly all actives have a fitted effect of over 60% in size.

On to `Clc1ccc2ncc(-c3cccc(NC4CNC4)n3)n2c1`, for which the outcome in [1], in assay [2], in assay [3], in assay [4], in [5] and in assay [7] was inactive. Further, in assay [2], the Potency was 18.7 µM (active). Further, the Potency entry in assay [6], in assay [8] and in assay [9] was “inactive” throughout.
On to `Cc1cc(Nc2ncnc3ccc(-c4ccc(CNCCS(C)(=O)=O)o4)cc23)ccc1Oc1ccn2ncnc2c1`, for which the Potency is 3.32 µM (active) and 23.1 µM (active) in assay [1]; 4.18 µM (active) in assay [2]; 11.8 µM (active) in assay [4]. For the same compound, the max response in [2] is -117%; in assay [3], -107%; in assay [4], -26.8%; in assay [5], -81.1%. The Potency result in [8] and in [9] was “inactive” throughout.
Turning to `CCCNC(=O)Nc1ccc(Oc2ncnc3cc(OC)c(OC)cc23)cc1Cl`, the max response in [1] was -26.7% and 2.06%; in assay [2], -15.3%; in assay [3], 0.131% and 2.87%; in [4], 4.92%; in [5], -7.41% and 0.662%. For the same compound, the compound was classed as inactive in assay [2] and in assay [7]. Moreover, the Potency entry in assay [8] and in assay [9] was “inactive” throughout.
On to `CN(C1CCc2c(c3ccccc3n2CC(=O)O)C1)S(=O)(=O)c1ccc(F)cc1` (centres undefined), for which the max response is 3.48% and -10.1% in assay [1]; -3% and -8.76% in assay [2]; -11.8% and -5.06% in [3]; 7.37% in assay [4]. The call in assay [1], in assay [2], in [3], in [4], in assay [5] and in [7] was inactive. The Potency entry in [6], in [8] and in assay [9] was “inactive” in each case.
With `Cc1ccc2nc(NC(=O)CSc3nc4c(c(=O)n3-c3ccccc3)SCC4)sc2c1`, the Potency in assay [1] was 13.2 µM (active); in assay [4] it was 9.35 µM (active). Besides, the max response in assay [1] was 3.83%; in [3] it was 3.94%; in assay [4] it was -10.5%; in assay [5], -19.8%. Further, the compound was classed as inactive in assay [2] and in assay [7]. Besides, the Potency entry in assay [8] and in assay [9] was “inactive” each time.
Turning to `CC(O)C1C(=O)N2C(C(=O)O)=C(SC3CNC(C(=O)N(C)C)C3)C(C)C12` (centres undefined), the max response in assay [1] is -9.97% and 0.421%; in [2], -5.51% and 0.11%; in assay [3], 0.187%; in assay [4], 5.3%; in [5], 0.991% and 3.69%. Besides, the call in assay [3] and in [4] was inactive. For the same compound, the Potency result in [6] and in assay [8] was “inactive” throughout.
On to `C[C@]12CC[C@H](O)CC1=CCC1C2CC[C@]2(C)C(n3cnc4ccccc43)=CCC12` (some centres undefined), for which the max response is -7.08% in assay [1]; -24.7% in assay [2]; 2.2% in assay [3]; 0.714% in assay [4]; 3.78% and -16% in [5]. The Potency in assay [2] was 14.6 µM (active). The Potency result in assay [8] and in assay [9] was “inactive” throughout.
For `O=C(CCCCCCC(=O)Nc1ccc([C@H]2O[C@@H](CSc3nc(-c4ccccc4)c(-c4ccccc4)o3)C[C@@H](c3ccc(CO)cc3)O2)cc1)NO`, the Potency is 18.7 µM (active) in assay [1]; 14.8 µM (active) and 18.4 µM (active) in assay [2]; 20.9 µM (active) in assay [3]; 11.8 µM (active) in [4]. Moreover, the max response in assay [1] is -17.1%; in [5], -17.5%. Further, the result in assay [3] was inactive. Also, the Potency result in assay [6] is “inactive”.
Take `COc1cccc(Nc2c(C(N)=O)cnc3c(C)cc(S(=O)(=O)c4cccc(C(=O)N(C)C)c4)cc23)c1`: the max response in assay [1] was -20.3%; in [3], 2.69%; in [4], -2.62% and -18.7%; in assay [5], -0.878%. Besides, the result in [1] was inactive. Besides, in assay [2], the Potency was 12.9 µM (active). Also, in assay [8], the Potency entry was “inactive”.
As for `Clc1cccc(-c2nnnn2Cc2cccnc2)c1Cl`, the max response in [1] is -2.93%; in assay [2], -0.348%; in assay [3], 3% and -9.84%; in assay [5], -9.84% and -14.4%. Moreover, the Potency in assay [2] is 26.4 µM (active). Besides, the outcome in assay [4] was inactive. The Potency result in assay [8] and in assay [9] was “inactive” in each case.
Consider `CN(C)CC(C)(C)CNc1nn2c(-c3ccccc3)nnc2cc1C1CCC1`, for which the max response is -13.8% in [1]; -29.4% and -5.55% in [3]; 9% in assay [4]; -0.774% in assay [5]. Further, the compound was called inactive in assay [1], in assay [2], in assay [4] and in assay [7]. The Potency in assay [2] was 4.18 µM (active). In addition, the Potency entry in assay [8] and in assay [9] was “inactive” in each case.
For the compound `C1Cc2[nH]nc(-c3nn[nH]n3)c2C1`, the max response is -5.71% and 4.92% in assay [1]; 2.99% in assay [2]; -5.07% in assay [3]; 5.58% in assay [4]. Moreover, the compound was classed as inactive in assay [2], in assay [3], in assay [4], in assay [5] and in assay [7]. The Potency entry in assay [6], in assay [8] and in assay [9] was “inactive” each time.
Consider `Cc1c(C)n(Cc2ccc(-c3ccccc3C(=O)O)cc2)c2ccc(C(=O)N[C@@H](C)c3ccc([N+](=O)[O-])cc3)cc12`, for which the max response in [1] was 0.704%; in [2], -2.51%; in assay [3], -4.97%; in [4] it was 0.427% and 0.798%; in [5], -3.87% and -3.64%. For the same compound, the result in assay [1], in [2], in assay [3] and in [7] was inactive. Also, the Potency entry in [6], in assay [8] and in assay [9] was “inactive” in each case.
For `CCCn1c(=O)c2[nH]c(-c3cnn(Cc4cccc(C(F)(F)F)c4)c3)nc2n(CC)c1=O`, the max response in [1] is -9.35%; in [3], -0.725%; in assay [4] it was 0.919%; in assay [5], 1.05%. For the same compound, the call in assay [2], in assay [3], in assay [4], in [5] and in assay [7] was inactive. Moreover, the Potency result in assay [6] and in assay [8] was “inactive” in each case.
On to `O=C1CCC[C@@H]2[C@H]3CCC[N+]4([O-])CCC[C@@H](CN12)[C@@H]34` (some centres undefined), for which the max response is 2.61% in assay [1]; 0.171% in assay [2]; 2.01% in assay [3]; -0.364% and 8.14% in assay [4]; -2.91% in assay [5]. The compound was called inactive in [1], in assay [3] and in assay [5]. Besides, the Potency result in [6], in [8] and in assay [9] was “inactive” each time.
`CN(C)c1nc(Cc2ccc(NC(=O)c3ccc4ccccc4c3)cc2)nc(Cl)c1CC(=O)O`: the max response in assay [1] is 0.957% and -5.82%; in [2], -6.45%; in assay [3] it was 3.96%; in assay [5], 2.84% and 3.57%. Besides, the compound was classed as inactive in assay [2], in assay [3], in assay [4] and in assay [7]. In addition, the Potency result in assay [6] and in [8] was “inactive” throughout.
For `Cc1ccc(CN2CCNCC2)cc1NC(=O)CNc1ccc(F)c(F)c1`, the compound was classed as inactive in assay [1], in assay [2], in [3], in [4] and in assay [7]. The max response is -5.99% in [2]; 4% in assay [4]; -3.35% and 3.71% in assay [5]. In addition, the Potency entry in assay [6] and in assay [8] was “inactive” in each case.
Regarding `CNC(=O)c1ccc(N2C(=S)N(c3cnc(C#N)c(C(F)(F)F)c3)C(=O)C23CCC3)cc1F`, the max response in assay [1] was -2.94%; in assay [3], -2.38% and -0.362%; in assay [4], -8.3%; in assay [5] it was 0.376%. Also, the compound was called inactive in [1], in assay [2], in assay [4], in [5] and in assay [7].
`COc1cc2c(Nc3ccc(NC(=O)c4ccccc4)cc3)ncnc2cc1OCCCN1CCOCC1`: the max response was 5% in assay [1], -7.34% in assay [2] and -17.8% in assay [4]. The figures for the Potency in assay [2], in assay [3] and in assay [5] were 23.1 µM (active), 7.31 µM (active) and 14.6 µM (active), respectively. Moreover, the Potency result in assay [8] was “inactive”.
On to `O=C(O)CCCc1c[nH]c2ccccc12`, for which the max response in assay [1] is -4.82%; in assay [2], -0.171% and -7.8%; in [3] it was 4.3% and 3.03%; in assay [4], 0.51%; in [5] it was -1.55% and 2.66%. Further, the compound was called inactive in assay [1] and in assay [4]. The Potency result in assay [8] and in [9] was “inactive” in each case.
With `O=C(c1cncc(Br)c1)N1CCC(N2CCCC2)CC1`, the max response is -7.35% in assay [1]; 2.69% and -9.71% in assay [2]; 2.29% and 3.12% in assay [3]; 1.64% in [4]; 4.3% and 2.16% in assay [5]. The compound was called inactive in assay [1] and in assay [4]. In addition, the Potency result in [8] and in assay [9] was “inactive” throughout.
As for `COc1ccc2c(OCc3nnc4ccc(-c5ccccc5)nn34)ccnc2c1`, the max response was -1.03% in assay [1]; -1.11% and 9.78% in assay [4]; -4.81% and -9.25% in assay [5]. The compound was called inactive in [1], in [2], in [3] and in assay [7]. The Potency entry in assay [6] and in assay [8] was “inactive” in each case.
On to `CS(=O)(=O)c1ccc(-c2cnc(N)c(C(=O)Nc3ccccc3)n2)cc1`, for which the results for the max response in [1] and in [3] were -11% and -14.1%, respectively. Moreover, the compound was classed as inactive in [1], in assay [3] and in [4]. Also, the Potency was 11.6 µM (active) in assay [2]; 14.8 µM (active) and 5.17 µM (active) in assay [5]. Further, the Potency result in assay [6], in [8] and in assay [9] was “inactive” throughout.
As to `CCc1cc2c(cc1N1CCC(N3CCOCC3)CC1)C(C)(C)c1[nH]c3cc(C#N)ccc3c1C2=O`, the max response in assay [1] is -36.8% and 0.704%; in [2], -78.7%; in assay [3], -16.1% and -0.553%; in [4] it was -32% and 1.82%; in [5], -45.1% and -2.9%. Moreover, the Potency in [2] is 3.17 µM (active). Also, the Potency entry in [8] and in [9] was “inactive” throughout.
